aSyn 5UTR act: Activators working through SNCA 5'UTR binding (MLPCN); alpha-synuclein 5'UTR reporter, activators screen; hit rate 7.1% among 300,000; activity score, % (tested at 7.5 µM), hits read low; in the data active means activity score below about -60%
Active calls of the source: *. Only a sample is shown.

SMILES | aSyn 5UTR act
Cn1c(-c2ccc(Cl)cc2)cnc1N | -126*
Cc1c(C(=O)N(C)c2ccc(Cl)cc2)cnn1-c1ccccc1 | -64*
O=C(N/N=C/c1ccc(F)cc1)c1sccc1OCc1ccc(F)cc1 | -94*
Cc1ccc(-c2cn3nc(C)c(C)nc3n2)cc1 | 73
N#Cc1c(N2CCSCC2)nsc1-c1ccccc1Cl | -63*
COc1ccc(NC(=O)n2ncc3cc(Cl)ccc32)cc1OC | -142*
CCOC(=O)c1sc(NC(=S)NC(=O)C23CC4CC(CC(C4)C2)C3)cc1C | -104*
NC(=O)C1CC(=O)N(c2ccc(OCc3ccc([N+](=O)[O-])cc3)cc2)C1 (stereo not given) | -128*
CC(C)(C)C(=O)Oc1ccc2cc(-c3ccc4ccccc4n3)c(=O)oc2c1 | -157*
Cc1cc(OCc2cc(C(=O)NC(C)c3c(C)nn(C)c3C)no2)cc(C)c1Cl (stereo not given) | -114*
Cc1ccc(C=Nc2ccc(N(C)C)cc2)o1 | -139*
O=C(c1ccco1)n1nc(-c2ccc(Cl)cc2)nc1NCc1ccco1 | -176*
Cc1nc2cc(NCc3ccc(Cl)cc3)ccc2n1C | -67*
c1ccc(-c2noc(-c3ccncc3)n2)nc1 | -62*
CCc1ccc(C(=O)/C=C/c2cnn(C)c2C)s1 | -117*
C/C(=N\NC(=O)c1ccc([N+](=O)[O-])cc1Cl)c1ccccc1 | -148*
C/C(=N\NC(=O)c1c(Cl)cnn1C)c1cccc(NC(=O)c2ccc(C)cc2)c1 | -72*
CCCc1nnc(NC(=O)Nc2ccccc2OC)s1 | -92*
Cc1cc2c([nH]c3ccccc32)c2c1OC(C)(C)C=C2 | -204*
CCCCOc1ccc(-n2nc(C)cc2C)nn1 | -72*
COc1ccc(CC(=O)Nc2ccccc2C(=O)NCCc2ccccc2)cc1 | -101*
CN(C)CCCN(C(=O)c1ccc(Br)s1)c1nc2cc3c(cc2s1)OCCO3 | -69*
Oc1ccc(Nc2nc(-c3ccc(O)cc3)cs2)cc1 | -219*
Cn1cc(Cl)c(/C(N)=N/OC(=O)c2ccccc2C(F)(F)F)n1 | -98*
O=C1C2C3C=CC(C4CC34)C2C(=O)N1/N=C/c1ccc([N+](=O)[O-])s1 (stereo not given) | -85*
SMILES | aSyn 5UTR act
O=C(c1ccc(COc2ccc(Cl)cc2Cl)o1)N1CCCC1 | -63*
CCOc1ccc(C(=O)Cn2cnc3ccccc3c2=O)cc1 | -94*
O=C(Nc1ccc2c(c1)OCO2)N1CCN(c2ncccn2)CC1 | -111*
c1cc2c(cc1C1=NNC(=NC3CC3)SC1)OCCO2 | 111
O=c1oc(-c2ccccc2)nc2sc3c(c12)CCCC3 | -103*
CC(=O)Nc1ccc(Nc2nc(C)c([N+](=O)[O-])c(Nc3ccccc3)n2)cc1 | 58
COc1ccc(-n2c(O)c(/C=N/Nc3nc(C)cc(C)n3)c3ccccc3c2=O)cc1OC | 120
COc1cccc(-c2nc(-c3ccccn3)no2)c1 | 104
Cc1[nH]n(-c2ccccc2)c(=O)c1N=Nc1ccccc1O | 50
O=C(Nc1ccc2c(c1)CCC2)c1cccc(F)c1 | -143*
O=C(CN1C(=O)c2ccccc2S1(=O)=O)c1ccc(OC(F)F)cc1 | 86
COc1ccc(-c2cccc(C(=O)N3CCOCC3)c2)cc1 | -80*
COCCNC(=O)c1ccc2c(c1)ncn2-c1cccc(C)c1 | -75*
CN=Cc1cc(-c2ccccc2)sc1O | -100*
CCOC(=O)c1sc(=NC(=O)CCSc2ccccc2)n(C)c1C | -146*
CC(C)(C)Cc1nnc(NC(=O)CSc2ccccc2)s1 | -137*
COc1ccc(-c2csc(Nc3ccccc3)n2)cc1 | -150*
O=C(c1ccco1)N1CCN(c2ccc(F)cc2)CC1 | -79*
O=C(NCCc1ccccc1)c1cc(-c2ccco2)on1 | -321*
Cc1ccc(/C=C(\C#N)C(=O)Nc2ccccn2)o1 | -164*
CC(=O)c1ccc(-c2ccc(C(=O)N3CCCc4ccccc43)o2)cc1 | -66*
CCc1ccc(-c2ccc(SCc3ccccn3)nn2)cc1 | -143*
COc1ccc(Nc2nc(-c3ccc(OC)cc3)cs2)cc1 | -106*
c1ccc(-c2nnc(-c3ccncc3)o2)cc1 | -89*
CCOC(=O)c1sc(NC(=O)c2ccc(Br)o2)cc1C | -236*
SMILES | aSyn 5UTR act
CN(C)CCNC(=O)c1csc(Nc2cccc3ccccc23)n1 | 57
CCN(CC)c1ccc(C(=S)NC2CCCCC2)cc1 | -64*
Cc1ccc(C)c(NC(=O)COC(=O)c2cccc3c2C(=O)c2ccccc2C3=O)c1 | 55
O=C1/C(=C/c2cccnc2)CC/C1=C\c1cccnc1 | -65*
CCCCCCC#Cc1ccc2c(c1)COc1c3ccccc3nn1-2 | -141*
CCCNC(=O)Cn1cnc2sc(C(=O)Nc3ccc4c(c3)OCO4)c(C)c2c1=O | -63*
O=C(/C=C/c1ccco1)Nc1cccnc1Cl | -130*
Cn1ccnc1SCc1cn2ccccc2n1 | -105*
O=C(CSc1nnc(-c2ccccc2Cl)o1)Nc1ccc2c(c1)OCCO2 | -137*
COc1cccc(/C=C/C(=O)c2c(O)cc(C)oc2=O)c1O | -111*
COc1ccc(-c2cc(C(=O)OCC(=O)NC(C)C)c3ccccc3n2)cc1 | -65*
Cc1ccc(NCC(=O)Nc2ccc(Br)cc2)cc1C | -126*
Cc1oc2c(c1C(=O)N1CCC(C)CC1)C(=O)c1ccccc1C2=O | 83
CCOC(=O)c1cn2nc(SCc3ccccc3)nc2nc1C | -105*
N#Cc1c(NC(=O)C2CCCO2)sc2c1CCCCCC2 (stereo not given) | -98*
Cn1ncc([N+](=O)[O-])c1C(=O)Nc1ccc(-c2nc3ccccc3[nH]2)cc1 | -159*
O=C(N/N=C/c1ccc(Sc2nc3ccccc3s2)c([N+](=O)[O-])c1)c1ccccn1 | -75*
CCOc1ccc(/C=C2\CCc3ccccc3C2=O)cc1 | -170*
Cc1ccc(NC(=O)N2CCCCCC2)cc1C | -90*
Cc1ccc(N(C)C(=O)c2ccc3c(Cl)c4c(nc3c2)CCC4)cc1C | -136*
O=[N+]([O-])c1cccc(/C=C/c2ccccn2)c1 | -141*
Cc1ccc(-c2nnc(-c3cccc(Br)c3)o2)cc1 | -159*
O=C1Nc2ccccc2/C1=C/c1cnc(-c2ccccc2)[nH]1 | -78*
CC1=NN(C(N)=S)C(=O)C1N=Nc1ccc(Cl)cc1Cl (stereo not given) | -184*
Cc1ccccc1Cn1cc(NC(=O)c2cc(-c3ccco3)on2)cn1 | -76*
SMILES | aSyn 5UTR act
CC(CS(=O)(=O)c1ccccc1[N+](=O)[O-])N1CCOCC1 (stereo not given) | -70*
CSc1ccc(/C=N/NC(=O)c2sccc2C)cc1 | -89*
Clc1ccc(OCCn2cnc3ccccc32)c(Cl)c1 | -126*
O=C(CCSc1ccccc1)Nc1ccccc1Br | -91*
CCC(=O)C1CCCN(C(=O)CCc2nnc(C3(c4ccc(Cl)cc4)CCC3)o2)C1 (stereo not given) | -62*
O=C(/C=C/c1ccco1)NC(=S)Nc1ccc(N2CCCC2)cc1 | -70*
CCN(CC)c1ccc(NC(=O)c2ccc(Br)o2)cc1 | -151*
O=C(Cc1cccs1)N/N=C/C=C/c1ccccc1[N+](=O)[O-] | -99*
N#CC1CC(c2ccccc2)=NN1c1ccccc1[N+](=O)[O-] (stereo not given) | -95*
CCOC(=O)/C(C#N)=C(C)/C=C1\Sc2ccccc2N1CC | -105*
N#CC(C#N)=c1ccc2c(c1)NC1(CCCCC1)N=2 | -337*
CCc1nnc(NC(=O)/C=C/c2cccs2)s1 | -160*
CC(C)C(=O)Nc1ccc(NC(=O)c2cccc(F)c2)cn1 | -148*
C/C(=N\NC(=O)COc1ccccc1)c1cccs1 | -85*
Cc1c(OCc2ccccc2)c(=O)ccn1Cc1ccccc1 | -111*
O=C(CN1CCCCC1)Nc1nc(-c2ccccc2)cs1 | -77*

High-throughput results: PubChem, Broad Institute
